Data published in PubChem BioAssay (Tox21).
Results filed as inconclusive are left out. Active and inactive are the calls of the source. Calls follow the shape of the dose curve; as a rule, active = well fitted curve in the direction sought with a large enough effect in the repeat runs; inconclusive = weak or mixed curves; inactive = no such curve, though single readings can be large; an effect the other way counts as inactive or inconclusive.

How the values were obtained:
[1] = A CellTox Green Cytotoxicity Assay to monitor cytotoxicity in HepG2 cells - 0 hour (AID 1224882); also: nearly all actives have a fitted effect of over 35% in size
How it was run: (§1)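 HepG2 cells, 600/well, preincubated 5 h with CellTox Green dye, then exposed to Tox21 compounds in DMSO at 37 C for up to 40 h. Dead-cell DNA fluorescence read at the indicated time point.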

[2] = A CellTox Green Cytotoxicity Assay to monitor cytotoxicity in HepG2 cells - 32 hour (AID 1224883); also: nearly all actives have a fitted effect of over 50% in size; also: potency is read from the fitted curve at half-maximal effect
How it was run: as §1

[3] = A CellTox Green Cytotoxicity Assay to monitor cytotoxicity in HEK293 cells - 8 hour (AID 1224884); also: nearly all actives have a fitted effect of over 35% in size
How it was run: (§2)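 HEK293 cells, 600/well, were preincubated 5 hours and then exposed to compounds at 37 C for up to 40 hours. A cell-impermeant cyanine dye staining dead-cell DNA was read by fluorescence at 0, 8, 16, 24, 32 and 40 h time points.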

[4] = qHTS RealTime-Glo MT Cell Viability Assay in HepG2 cells - 16 hour (AID 1224885); also: nearly all actives have a fitted effect of over 50% in size
How it was run: (§3)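 HepG2 cells were seeded at 600 cells/well together with NanoLuc luciferase and a cell-permeant prosubstrate, preincubated 5 h at 37 C/5% CO2, then pin-dosed with compounds in DMSO. Nonlytic luminescence from viable cells was read at each time point.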

[5] = qHTS assay to identify small molecule antagonists of the estrogen receptor alpha (ER-alpha) signaling pathway using the BG1 cell line in the presence of 0.1 nM 17-beta-estradiol - cell viability counter screen (AID 1259241); also: nearly all actives have a fitted effect of over 40% in size
How it was run: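 VM7Luc4E2, 4,000 cells/well, phenol red-free medium + 10% charcoal-stripped FBS; 24 hr plating; cpd + 0.1 nM E2 final, 22 hr 37C/5% CO2; CellTiter-Fluor 30 min, fluorescence.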

[6] = qHTS RealTime-Glo MT Cell Viability Assay in HEK293 cells - 8 hour (AID 1224887); also: top concentration of the series differs between compounds; nearly all actives have a fitted effect of over 50% in size
How it was run: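 600 cells/well were plated with the nonlytic NanoLuc/prosubstrate reagent, pre-incubated 5 h, then given 23 nL of compound in DMSO. Incubation at 37 C for 40 h, with luminescence from viable-cell-reduced substrate read repeatedly from 0 h.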

[7] = A CellTox Green Cytotoxicity Assay to monitor cytotoxicity in HEK293 cells - 16 hour (AID 1224888); also: nearly all actives have a fitted effect of over 35% in size
How it was run: as §2

[8] = qHTS RealTime-Glo MT Cell Viability Assay in HepG2 cells - 0 hour (AID 1224889); also: nearly all actives have a fitted effect of over 50% in size
How it was run: as §3

[9] = A CellTox Green Cytotoxicity Assay to monitor cytotoxicity in HepG2 cells - 8 hour (AID 1224890); also: nearly all actives have a fitted effect of over 45% in size
How it was run: as §1

[10] = qHTS RealTime-Glo MT Cell Viability Assay in HEK293 cells - 24 hour (AID 1224886)
How it was run: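 HEK293 cells were seeded at 600 cells/well together with NanoLuc luciferase and cell-permeant prosubstrate, preincubated 5 h at 37 C/5% CO2, then given compound in DMSO by pintool. Luminescence from viable-cell prosubstrate reduction was read repeatedly over 40 h.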

Measured: Potency

CCN(CC)CCOC(=O)C1(C2CCCCC2)CCCCC1
inactive: [1] | [3] | [4] | [5]
active: [2] 23.9 µM

CCc1cccc(C)c1
not listed: [10]
inactive: all other assays above

Clc1ccccc1CN1CCc2sccc2C1
not listed: [5] | [7] | [10]
inactive: all other assays above

CCN(CC)CCCN(c1ccccc1)C1Cc2ccccc2C1
active: [2] 23.9 µM
not listed: [7] | [10]
inactive: all other assays above

Cc1ccc2ccc3cccc4ccc1c2c34
not listed: [7] | [8] | [10]
inactive: all other assays above

O=C(c1ccccc1)c1cc(Cl)ccc1O
not listed: [6] | [10]
inactive: all other assays above

COc1cccc(OC)c1O
not listed: [9] | [10]
inactive: all other assays above

CC(C)(C)C1=CC(=O)C=C(C(C)(C)C)C1=O
not listed: [10]
inactive: all other assays above

C1CC(COCC2CO2)CCC1COCC1CO1 (configuration not stated)
not listed: [10]
inactive: all other assays above

CC1=C(/C=C/C(C)=C/C=C/C(C)=C\C=O)C(C)(C)CCC1
not listed: [7] | [10]
inactive: all other assays above

CC1CNCC(C)O1 (configuration not stated)
not listed: [4] | [10]
inactive: all other assays above

C=CC(=O)OCC(O)COc1ccccc1 (configuration not stated)
not listed: [4] | [6] | [9]
inactive: all other assays above

C#CC(O)CCC (configuration not stated)
not listed: [4]
inactive: all other assays above
